Assay results as given in the supplement of paper PMC6555819.

Tests used:
Test in all cases: PBM binding z-score (relative to random genomic background probes); higher = stronger binding; sequences stand for … in GC…GCGATTGACAGCGTAGAATGAAGG
[1] = system: FXR:RXRa (NR concentration 270 nM, RXRa partner concentration 90 nM)
How it was run: (§1)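 Regression normalization was applied to scanned fluorescence from custom Agilent 4×180K protein-binding microarrays. Before scanning, arrays were incubated 1 h with ligand-free nuclear receptor dimers, and binding was detected with antibodies against each partner (one per run). Binding z-scores use the random background probes as reference.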

[2] = system: LXRa:RXRa (NR concentration 270 nM, RXRa partner concentration 90 nM)
How it was run: as §1

[3] = system: LXRa homodimer (NR concentration 270 nM)
How it was run: as §1

[4] = system: LXRb:RXRa (NR concentration 270 nM, RXRa partner concentration 90 nM)
How it was run: as §1

[5] = system: LXRb homodimer (NR concentration 270 nM)
How it was run: as §1

[6] = system: PPARa:RXRa (NR concentration 270 nM, RXRa partner concentration 90 nM)
How it was run: as §1

[7] = system: PPARg:RXRa (NR concentration 180 nM, RXRa partner concentration 90 nM)
How it was run: as §1

[8] = system: PPARg:RXRa 270nM:90nM, anti-RXR (NR concentration 270 nM, RXRa partner concentration 90 nM)
How it was run: as §1

[9] = system: PPARg:RXRa 30nM:10nM, anti-RXR (NR concentration 30 nM, RXRa partner concentration 10 nM)
How it was run: as §1

[10] = system: PPARg:RXRa 90nM:30nM, anti-RXR (NR concentration 90 nM, RXRa partner concentration 30 nM)
How it was run: as §1

[11] = system: PPARg:RXRa DBDmut IVT, anti-RXR (DBD mutation: RXRa K156A/R161A, NR concentration 270 nM, RXRa partner concentration 90 nM)
How it was run: as §1

[12] = system: PPARg:RXRa IVT, anti-PPARg (NR concentration 270 nM, RXRa partner concentration 90 nM)
How it was run: as §1

[13] = system: PPARg DBDmut:RXRa IVT, anti-PPARg (DBD mutation: PPARg1 K132A/R137A, NR concentration 270 nM, RXRa partner concentration 90 nM)
How it was run: as §1

[14] = system: PPARg DBDmut IVT, anti-PPARg (DBD mutation: PPARg1 K132A/R137A, NR concentration 270 nM)
How it was run: as §1

[15] = system: PPARg homodimer (NR concentration 180 nM)
How it was run: as §1

[16] = system: PXR:RXRa (NR concentration 270 nM, RXRa partner concentration 90 nM)
How it was run: as §1

[17] = system: PXR homodimer (NR concentration 270 nM)
How it was run: as §1

[18] = system: RARa:RXR (NR concentration 270 nM, RXRa partner concentration 90 nM)
How it was run: as §1

[19] = system: RARa homodimer (NR concentration 270 nM)
How it was run: as §1

[20] = system: RARb:RXRa (NR concentration 270 nM, RXRa partner concentration 90 nM)
How it was run: as §1

Sequence | PBM binding z-score [1] | PBM binding z-score [2] | PBM binding z-score [3] | PBM binding z-score [4] | PBM binding z-score [5] | PBM binding z-score [6] | PBM binding z-score [7] | PBM binding z-score [8] | PBM binding z-score [9] | PBM binding z-score [10] | PBM binding z-score [11] | PBM binding z-score [12] | PBM binding z-score [13] | PBM binding z-score [14] | PBM binding z-score [15] | PBM binding z-score [16] | PBM binding z-score [17] | PBM binding z-score [18] | PBM binding z-score [19] | PBM binding z-score [20]
GATACAGGGTCAAGGACAGAGTACGCGTATTGAT | 6.59 | 4.45 | 0.185 | 4 | 0.413 | 5.54 | 5.7 | 5.61 | 2.93 | 4.51 | 3.11 | 3.89 | 1.4 | 0.618 | 2.51 | 3.92 | 0.786 | 4.72 | 1.69 | 4.52
TGTCAAAGTTCAAAGGTAACGTTAGTATCCACAC | 7.28 | 6.46 | 4.63 | 4.65 | 1.95 | 5.88 | 8.96 | 7.52 | 5.52 | 7.18 | 0.507 | 4.64 | 0.572 | 1.49 | 2.93 | 5.67 | 4.38 | 6.71 | 1.65 | 5.29
ACAGACAGGTGATGAAGGTCACTCAGGCTATCAT | 1.77 | 2.17 | 0.813 | 1.96 | 0.00655 | 2.75 | 1.62 | 1.8 | 0.565 | 1.21 | 0.771 | 1.97 | 0.688 | 0.177 | 2.08 | 2.81 | 2.02 | 2.83 | 0.664 | 3.03
CCAGACCGGTGAGAAGGTAACTCAGCCTCGATTA | -0.29 | 0.0278 | 0.205 | -0.175 | -0.35 | -0.101 | -0.0328 | -0.307 | -0.601 | -0.547 | -0.324 | -0.727 | -1.57 | -1.1 | 0.768 | -0.393 | -0.18 | -0.155 | 0.901 | -0.00175
ATCTTTAGGTAAAAGTTCAGTGAATCCCGAGGAT | 0.829 | 1.33 | 1.14 | 0.973 | 1.01 | 4.03 | 6.36 | 7.35 | 6.09 | 7.91 | 0.803 | 3.1 | 1.38 | 1.31 | 1.01 | 2.07 | 1.47 | 1.56 | 0.328 | 2.51
ACTAGCAGGCCGAGGGTCACTCAAGATTAGTCCG | 0.88 | 1.52 | -0.557 | 1.31 | -0.725 | 2.71 | 3.61 | 4.99 | 2.21 | 4.78 | -0.156 | 1.16 | -0.888 | -0.885 | 0.902 | 1.71 | -0.0802 | 2.32 | -0.0933 | 2.43
ATCTCTAGGTAAGCCTCAGTTCAGTGAAGAACGC | 0.31 | 0.658 | 0.468 | 0.438 | 0.861 | 0.35 | -0.00624 | 0.396 | -0.0235 | 0.487 | 2.22 | 1.13 | -0.0785 | 0.191 | 0.657 | 1.23 | 0.98 | 0.356 | 0.375 | 0.44
CGAGCTAGGTCATTGACAGGACAGTGAATAGTAA | 5.01 | 3.11 | 0.348 | 2 | -0.314 | 3.33 | 2.12 | 2.15 | 0.406 | 1.34 | 3.51 | 2.78 | 0.0808 | -0.146 | 0.918 | 1.54 | 0.31 | 2.18 | -0.128 | 3.66
TAGCCTAGGTCATGGGCCAGCATACCACGCGAAC | 4.04 | 3.14 | 0.0336 | 2.05 | -0.463 | 3.9 | 3.38 | 3.53 | 1.26 | 2.69 | 1.68 | 3.04 | 0.798 | -0.0378 | 1.22 | 1.38 | -0.554 | 2.74 | -0.41 | 3.79
TCATTTAGGTAAACAGGTGAAAGTCCGTAAGTTA | 1.47 | 1.13 | 0.719 | 1.04 | 0.705 | 2.37 | 2.24 | 3.73 | 4.42 | 3.99 | 3.9 | 3.97 | 1.38 | 1.49 | 1.97 | 1.01 | 0.929 | 1.52 | 1.74 | 1.08
ATCCCTAGGTAACAAGTTCAGTGAAAGAGAGGAC | 0.484 | 0.833 | 0.361 | 0.843 | 0.823 | 0.724 | 0.555 | 0.236 | 0.0944 | 0.289 | 0.293 | 0.638 | 0.652 | 0.582 | 1.15 | 1.7 | 1.53 | 0.808 | 0.946 | 1.51
AGAATGAGGTTAAGATCAGGCAAACAGAATACAT | 2.11 | 5.61 | -0.312 | 2.82 | -0.408 | 3.45 | 2.21 | 2.38 | 0.95 | 1.63 | 2.85 | 2.81 | 0.992 | 0.64 | 0.518 | 1.33 | -0.00329 | 2.09 | 0.263 | 1.92
CAAACTAGGTCATTGACAGGACAGTGAATAGTAA | 4.7 | 3.38 | 0.946 | 2.29 | 0.688 | 4.71 | 7.82 | 6.85 | 3.97 | 6.16 | 8.37 | 8.3 | 2.39 | 1.76 | 2.3 | 1.73 | 0.252 | 2.35 | 0.262 | 3.75
TCTTCTAGATCAACAGGAGGTTAAGAAAGATCGA | 0.645 | 1.25 | 0.194 | 0.772 | 0.728 | 1.24 | 0.0258 | 1.94 | 3.46 | 2.67 | 1.93 | 1.19 | 1.81 | 1.8 | 0.382 | 0.755 | 0.113 | 1.32 | 0.555 | 0.762
GGAACGAGGGTAAAGTTGATAGCATCTGTCGACG | 0.472 | 0.494 | -0.531 | 0.361 | -0.696 | 3.37 | 5.63 | 6.72 | 4.9 | 7.39 | 2.48 | 2.91 | 0.376 | -0.666 | 0.544 | 0.0856 | -0.214 | 0.287 | -0.126 | 0.952
TCATATAGGAAAACAGGTGAAAGTCCGTAAGTTA | 1.22 | 1.13 | 0.235 | 1.11 | -0.323 | 1.44 | 1.13 | 2.8 | 4.43 | 3.77 | 2.83 | 1.11 | 0.0218 | 0.116 | 0.804 | 0.845 | 0.476 | 1.14 | 1.74 | 0.355
ACTAGCAGGCCAAGTTTGGGTCACGCAAACAAAG | 1.01 | 0.518 | -0.2 | 1.33 | -0.873 | 2.27 | 0.556 | 1.04 | -0.0172 | 0.546 | 1.23 | 1.63 | -0.285 | -0.284 | 0.631 | 1.61 | -0.0621 | 2.51 | -0.0801 | 2.33
